Compound activity from PubChem BioAssay.
HP1b binding inh – HP1-beta chromodomain-methylated histone interaction inhibition. 0.56% of 390,000 active. AlphaScreen HP1-beta / biotin-H3K9me3 peptide binding. AID 540317. Potency, µM (top dose mostly 114 µM), actives largely listed as inhibitors; also: nearly all actives have a fitted effect of over 70% in size
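Compound inhibition of the preformed complex between 50 nM HP1-beta and 50 nM biotinylated H3K9me3 peptide was read by AlphaScreen. Buffer was PBS pH 7.4 with 0.01% Tween-20. Incubations ran 30 min at room temperature, with 10 ug/mL donor/acceptor beads.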
JMJD2A Tudor inh – inhibitors of human JMJD2A Tudor domain; O75164; AlphaScreen JMJD2A-Tudor / H3K4me3 peptide binding; Potency, µM (series often up to 114 µM), usual class: inhibitors; 4.4% of 390,000 active; also: nearly all actives have a fitted effect of over 50% in size
PLK1 PBD block – PLK1 (human) polo-box domain binding inhibition | Plk1 PBD binding of FITC phosphopeptide, fluorescence polarization | Potency, µM, most hits filed as inhibitors | 2.8% of 360,000 active; also: series mostly up to about 57 µM; nearly all actives have a fitted effect of over 65% in size
Target sequence (P53350 whole entry, looked up, the tested form may be a part): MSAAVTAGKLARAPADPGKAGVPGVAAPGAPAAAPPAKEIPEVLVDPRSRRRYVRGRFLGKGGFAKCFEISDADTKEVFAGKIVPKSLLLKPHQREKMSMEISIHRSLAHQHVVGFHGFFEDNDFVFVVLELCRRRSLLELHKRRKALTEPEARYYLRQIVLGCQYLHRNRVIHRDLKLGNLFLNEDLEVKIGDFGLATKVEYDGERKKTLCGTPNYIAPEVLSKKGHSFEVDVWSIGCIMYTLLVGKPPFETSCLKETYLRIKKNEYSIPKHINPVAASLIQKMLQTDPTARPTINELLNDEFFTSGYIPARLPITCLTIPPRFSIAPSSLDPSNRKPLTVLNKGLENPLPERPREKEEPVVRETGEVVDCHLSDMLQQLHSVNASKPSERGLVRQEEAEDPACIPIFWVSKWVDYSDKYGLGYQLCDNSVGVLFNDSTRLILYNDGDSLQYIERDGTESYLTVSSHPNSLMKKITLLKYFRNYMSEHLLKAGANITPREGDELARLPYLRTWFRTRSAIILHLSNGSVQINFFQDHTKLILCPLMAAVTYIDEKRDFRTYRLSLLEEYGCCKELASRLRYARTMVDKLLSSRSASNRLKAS
VDR inh – vitamin D3 receptor (human) inhibition | AID 504847 | 0.93% of 400,000 active | Potency, µM, usual class: inhibitors | VDR-SRC2-3 peptide fluorescence polarization, 2 h
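Fluorescence polarization assay of small-molecule disruption of VDR binding to coregulator peptide SRC2-3. Compounds and controls pin-transferred, then read after 2 h incubation at ambient room temperature.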
G9a inh – inhibitors of human histone lysine methyltransferase G9a; G9a H3K9 monomethylation, AlphaScreen, 2 h; Potency, µM (highest dose often 102 µM), hits mostly inhibitors; Q96KQ7; 8.8% of 350,000 active; also: nearly all actives have a fitted effect of over 75% in size
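AlphaScreen detection with an anti-monomethyl H3K9 antibody quantified product after a 2 h room-temperature reaction containing 500 nM biotinylated H3K9 peptide, 20 µM SAM and 20 nM enzyme, which had been preincubated 15 min with compound.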
BAZ2B block – blocks human BAZ2B; Q9UIF8; 4.4% of 360,000 active; AlphaScreen BAZ2B-H3K14Ac peptide displacement; Potency, µM (titrated, usually from 114 µM), hits mostly inhibitors; also: nearly all actives have a fitted effect of over 60% in size
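AlphaScreen displacement: compounds (up to 110uM) incubated 30 min at room temperature with a preformed 50 nM BAZ2B/50 nM biotinylated H3K14Ac peptide complex in PBS pH 7.4 with Tween-20. Donor and acceptor beads at 10 ug/mL final added, 20 min light-protected before reading.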
Hits are given with their value; - = inactive; ? = inconclusive; . = no result shown; [ ] = another dose, or the depositor's remark. Hits are enriched below; roughly 11% of the tested compounds scored in any of these assays. Calls follow the shape of the dose curve; as a rule, active = well fitted curve in the direction sought with a large enough effect; inconclusive = small, poorly fitted or top-dose-only effect, or another doubt; inactive = no such curve, though single readings can be large; an effect the other way counts as inactive or inconclusive.

SMILES	HP1b binding inh	JMJD2A Tudor inh	PLK1 PBD block	VDR inh	G9a inh	BAZ2B block
COc1ccc(CNC(=O)Cc2csc3nc(-c4ccc(C)cc4)cn23)cc1	-	-	.	-	-	-
Cc1cc(C)c(C#N)c(SCC(=O)Nc2cc(C)on2)n1	-	-	-	-	.	.
Cc1cc(Cl)c2oc(C(=O)N(C)CCCCN3CCOCC3)c(C)c2c1	-	-	-	-	.	-
COc1cc(OC)c(/C=N/NC(=O)c2ccncc2)c(OC)c1	-	3.98µM	?	-	-	-
COc1cc(C(C)=O)ccc1OCC(=O)N1CCC(Cc2ccccc2)CC1	.	.	-	.	.	.
CN1CCCN(C(=O)c2ccc(Cl)c(S(=O)(=O)N(C)c3ccccc3)c2)CC1	-	-	-	-	50.1µM	-
CC(=O)N1CCN(c2ccc(NCc3ccc(C)cc3)cc2)CC1	-	?	-	?	12.6µM	44.7µM
CCC(=O)N1c2ccc(S(=O)(=O)CCC(=O)N3CCN(c4cc(C)ccc4C)CC3)cc2CC1C (stereo unspecified)	-	-	.	-	-	.
COc1ccc(C2/C(=C(/O)c3ccccc3)C(=O)C(=O)N2CC(C)O)c(OC)c1 (stereo unspecified)	-	18µM	-	-	?	-
COc1cc2c(cc1OC)CN(C(=O)c1ccc(N3CCCC3)c([N+](=O)[O-])c1)CC2	?	50.1µM	-	-	-[2.33 µM]	44.7µM
CN1CCc2c(sc(N)c2C(=O)O)C1	-	-[11.4 µM]	?	-	28.2µM	-
COc1ccc(N2CCN(C(=O)Cc3csc(NC(=O)Nc4ccccc4OC)n3)CC2)cc1	-	?	-	-	7.94µM	?
O=C(/C=C/c1ccccc1)NC(=S)Nc1ccc2c3c(cccc13)CC2	-	-	-	-	-	-
CCC1CCCCN1CCCNC(=O)CC1Oc2ccccc2NC1=O (stereo unspecified)	-	-	-	-	-	-
CCc1ccccc1NC(=O)COC(=O)c1cn(CC)c2nc(C)ccc2c1=O	-	-	.	-	-	-
Cc1[nH]c2ccccc2c1C1=NNC(=Nc2ccc(F)cc2)SC1	?	56µM	-	-	?	?
Cc1cc(NCCCn2ccnc2)n2nc(C)c(-c3ccc(Cl)cc3)c2n1	-	?	-	-	?	32µM
CN(CC(=O)NCCc1ccc(S(N)(=O)=O)cc1)Cc1c(F)cccc1Cl	-	-	-	?	50µM	-
COc1ccc(-n2c3c(cc(C(=O)NNc4ccccc4C)c2=O)C(=O)CC(C)(C)C3)cc1	-	-	-	-	50.1µM	.
COc1ccccc1CCC(=O)Oc1ccc(C#N)cc1OC	-	-	-	-	25µM	-
Clc1ccc(CSCCc2ccncc2)cc1	-	-	-	-	-	-
CCN(CC)CCN(C(=O)CN1C(=O)CCC1=O)c1nc2cc3c(cc2s1)OCO3	-	-	-	-	?	.
C[C@H](CO)N1C[C@H](C)[C@H](CN(C)S(=O)(=O)c2cccc(C#N)c2)OCc2cnnn2CCCC1=O	.	.	30µM	.	.	.
C(=N\NC1=Nc2cccc3cccc1c23)/c1cccnc1	-	?	-	-	?	40µM
Cn1c(=O)n(C)c2cc([N+](=O)[O-])c(N3CCN(C(=O)c4cccc(Cl)c4)CC3)cc21	-	-	-	-	-	56µM
SMILES	HP1b binding inh	JMJD2A Tudor inh	PLK1 PBD block	VDR inh	G9a inh	BAZ2B block
Cc1ccc(/C=N/n2c(C)nnc2C)s1	?	-	27µM	-	?	-
CN1CCN(c2ccc(S(=O)(=O)N3CCCCC3)cc2[N+](=O)[O-])CC1	-	-	-	-	-	-
COc1ccc(/C=C2\N=C(C)OC2=O)cc1OC(C)=O	-	-	-	50.1µM	28.2µM	-
COc1ccc(CN2CCN(CCCc3ccccc3)C(CCO)C2)c(OC)c1 (stereo unspecified)	-	-	-	-	-	-
S=c1[nH]nc(COc2ccc(Cl)cc2)o1	-	79µM	?	-	4µM	-
CCCOc1ccc(-c2nc(SCC(=O)c3ccc(Cl)cc3)n[nH]2)cc1	-	?	.	-	14µM	-
COc1ccc(-c2csc(NC(=O)c3ccccc3NS(=O)(=O)c3ccc(F)c(F)c3)n2)cc1	?	56.2µM	21.2µM	-	-[12.7 µM]	44.7µM
C=CCn1c(C)cc(C(=O)CSc2ccc(NC(C)=O)cc2)c1C	-	-[11.4 µM]	-	-	?	?
Cc1cc(C)cc(OCC(=O)N/N=C/c2ccccn2)c1	-	?	-	-	?	79µM
Cc1cc(C)c2oc(-c3ccc(Cl)c(NC(=O)c4cccs4)c3)nc2c1	-	-	.	-	-	-
COc1ccc(C)cc1NC(=O)c1cc(S(=O)(=O)N2CCN(c3cccc(C)c3C)CC2)ccc1F	-	-	.	-	-	-
CCOc1ccccc1Nc1nc(N)nc(CSc2nccc(C)n2)n1	-	-	-	-	-[12.7 µM]	-
Cc1ccc(S(=O)(=O)NCCOc2nc(N(C)C)nc(N3CCOCC3)n2)cc1	-	-	-	-	-[12.7 µM]	-
O=C(CCNC(=O)N1CC(=O)Nc2ccccc21)NCCc1ccc(Cl)cc1	.	.	-	.	.	.
O=C(O)CSc1c2ccccc2cc2ccccc12	-	?	27µM	71µM	-	-
O=C(NCCc1ccccc1)C1CCCN1S(=O)(=O)c1ccccc1 (stereo unspecified)	-	-	-	-	-	-
CC(C)[C@H](N)C(=O)N[C@@H](CCC(N)=O)C(=O)NCC(=O)N[C@@H](CCC(=O)O)C(=O)N[C@@H](CCC(=O)O)C(=O)N[C@@H](CO)C(=O)N[C@@H](CC(N)=O)C(=O)N[C@@H](CC(=O)O)C(=O)N[C@@H](CCCCN)C(=O)O	.	.	.	-	.	.
CCOC(=O)C(Cc1ccccc1)C(=O)Nc1ccc(NC(=O)C(Cc2ccccc2)C(=O)OCC)cc1 (stereo unspecified)	-	-	-	-	-	-
CCc1nc2ccc(C(=O)NCc3cccs3)cn2c1N(CC)CCN(C)C	.	.	-	.	.	.
S=c1[nH]nc(-c2ccco2)n1/N=C/c1ccccc1Cl	-	32µM	-	-	1.4µM	-
COc1cccc(NC(=O)CSc2nc3c([nH]c4ccccc43)c(=O)n2-c2ccccc2)c1	-	-	.	-	-	-
CC1CCCN(Cc2ccc(OCc3ccccc3)cc2)C1 (stereo unspecified)	-	-	-	-	.	-
O=C(Cn1c(=O)c2ccccc2n2nncc12)Nc1cccc(F)c1	-	-	.	-	-	-
